# Bioassay records deposited in PubChem BioAssay by several laboratories.
# Rows were chosen to be rich in hits. Some 1.1% of all compounds tested hit in one or more screens of this group.
# CCHF vOTU inh: CCHFV vOTU protease inhibition. Pep-AMC fluorescence. inhibition, % at 11.5 µM. 370,000 compounds, 0.55% hits; in the data active means inhibition above about 30%; further: 0% = vehicle wells with enzyme and 100% = no enzyme wells
# Y pestis TopoI: inhibitors of Yersinia pestis topoisomerase I; Y. pestis Topo-I cleavage product accumulation, plate reader; activity, % at 10 µM; 360,000 compounds, 0.064% hits; AID 504884; in the data active means activity above about 50%, passing the limit was not always enough
# RecA splice inh: Mtb RecA intein splicing inhibition; P9WHJ3; cell-free RecA intein splicing, fluorescence; inhibition, % (no concentration beside the values); 290,000 compounds, 0.75% hits; AID 2221; in the data active means inhibition above about 30%;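 further: 0% = vehicle wells and 100% = reference inhibitor control wells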
# Target sequence (P9WHJ3 whole entry, looked up, canonical isoform): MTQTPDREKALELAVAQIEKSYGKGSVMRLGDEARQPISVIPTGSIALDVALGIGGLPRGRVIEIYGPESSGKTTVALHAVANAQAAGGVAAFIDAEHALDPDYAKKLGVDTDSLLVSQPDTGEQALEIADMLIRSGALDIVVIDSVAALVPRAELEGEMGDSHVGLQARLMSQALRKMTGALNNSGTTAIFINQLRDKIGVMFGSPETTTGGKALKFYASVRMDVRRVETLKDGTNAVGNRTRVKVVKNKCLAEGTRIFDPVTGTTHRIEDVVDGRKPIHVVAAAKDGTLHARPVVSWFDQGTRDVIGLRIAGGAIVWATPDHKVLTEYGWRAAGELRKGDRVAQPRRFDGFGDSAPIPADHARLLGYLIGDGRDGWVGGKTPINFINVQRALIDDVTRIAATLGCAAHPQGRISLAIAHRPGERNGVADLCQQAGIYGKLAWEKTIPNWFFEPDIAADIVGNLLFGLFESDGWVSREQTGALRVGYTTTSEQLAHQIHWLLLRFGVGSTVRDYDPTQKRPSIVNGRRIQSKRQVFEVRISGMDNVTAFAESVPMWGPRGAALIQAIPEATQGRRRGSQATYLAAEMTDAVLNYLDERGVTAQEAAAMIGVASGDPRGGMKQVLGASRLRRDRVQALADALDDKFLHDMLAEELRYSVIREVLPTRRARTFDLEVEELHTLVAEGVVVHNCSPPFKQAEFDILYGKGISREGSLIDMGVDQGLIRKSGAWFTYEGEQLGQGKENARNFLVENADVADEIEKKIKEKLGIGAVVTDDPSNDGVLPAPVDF
# BJeLR viability: BJeLR cell viability loss. BJeLR (HRASV12) viability, CellTiter-Glo ATP luminescence, 48 h. inhibition, % (test concentration not listed). 300,000 compounds, 0.17% hits. AID 1554; in the data active means inhibition above about 50%
# Mtb betalactam: beta-lactam sensitization of Mtb H37Rv | M. tuberculosis H37Rv growth with meropenem, percent inhibition | inhibition, % at 25 µM | 330,000 compounds, 0.27% hits | AID 434955;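 further: growth measured after seven days incubation then overnight dye step; 0% = bacteria only wells and 100% = bacteria with antibiotic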
# BioA inh: BioA (M. tuberculosis) enzyme inhibition | inhibition, % at 9.99 µM | purified M. tuberculosis BioA enzyme, plate reader | 360,000 compounds, 0.096% hits; in the data active means inhibition above about 40%
# GFP chromo cs: counter-screen: blocks GFP chromophore formation; shares compounds with RecA splice inh; cell-free GFP chromophore formation, fluorescence; EC50, µM; 2,100 compounds, 83% hits; AID 434968
# * hit, by the source's call; / = no result given. Unless noted, how the calls were made is not given here.
SMILES,CCHF vOTU inh,Y pestis TopoI,RecA splice inh,BJeLR viability,Mtb betalactam,BioA inh,GFP chromo cs
Cc1ccc(CSc2ncnc3c2cnn3-c2ccccc2)cc1,13,1,0,3,12,/,/
CN1C(=O)c2cc(NS(=O)(=O)c3ccccc3Cl)ccc2OC[C@@H]2O[C@@H](CC(=O)O)CC[C@@H]21,/,/,/,/,/,-2,/
O=C(O)c1ccc(NC2=C(Cl)C(=O)c3ccccc3C2=O)cc1,10,-3,98*,-5,-2,3,2.2*
CC1=NN(c2ccc(C)cc2C)C(=O)C1C(c1cccc(O)c1)C1C(=O)N(c2ccc(C)cc2C)N=C1C (stereo unspecified),21,-16,97*,-2,-2,0,1.4*
COc1ccccc1CNC(=O)C[C@H]1C=C[C@H](NC(C)=O)[C@H](CO)O1,/,/,/,/,/,-2,/
C=CCSC(=C(C#N)C#N)c1cc2c([nH]1)CCCC2,7,-8,70*,-1,23,/,17*
Cc1c(P(=S)(c2ccccc2)c2ccccc2)[n+]2ccccc2n1C,-2,-5,2,7,/,0,/
NC(=S)N=Nc1c(O)[nH]c2ccc(F)cc12,13,-10,-2,-3,4,/,/
CC1=NN(c2ccc(Cl)c(C(=O)O)c2)C(=O)/C1=C\c1ccc(-c2ccc(C(=O)O)cc2)o1,-21,-11,36*,7,/,/,0.81*
O=C1CCCN1CCCNCCCn1cnc2c(OCc3ccccc3)ncnc21,-6,-6,/,/,/,-1,/
CCC(=O)N(CC)C[C@H]1[C@H](c2ccccc2)[C@@H](CO)N1C(C)=O,/,/,/,/,/,-3,/
CC1=C(CC(=O)c2ccc(Cl)cc2)C(=O)c2ccccc2C1=O,9,5,68*,-12,4,0,11*
CCOC(=O)C1=C(c2ccccc2)NC(N)=NC1c1ccc(OCc2ccc(C(=O)OC)cc2)cc1 (stereo unspecified),21,9,46*,18,97,/,26*
O=C1CCCC2=C1C(c1ccc3c(c1)OCO3)c1c([nH]n(-c3ccccc3)c1=O)N2 (stereo unspecified),6,3,74*,-2,-12,-1,14*
COc1ccccc1CC(=O)Nc1ccc(S(=O)(=O)N2CC(C)CC(C)C2)cc1 (stereo unspecified),12,15,/,/,-9,0,/
C/C(CC(=O)Nc1ccccc1[N+](=O)[O-])=N\NC(=O)COc1ccccc1C,0,1,69*,1,-7,0,21*
COc1ccc(S(=O)(=O)Nc2cccc3c2O[C@H](CN(C)C(=O)Nc2c(C)noc2C)[C@H](C)CN([C@H](C)CO)C3=O)cc1,/,/,/,/,/,-2,/
COCC#Cc1cnc2c(c1)C(=O)N([C@@H](C)CO)C[C@@H](C)[C@@H](CN(C)C(=O)C1CC1)O2,/,/,/,/,/,-1,/
CC(C)(C)c1ccc(NC(=O)COC(=O)c2ccc([N+](=O)[O-])s2)cc1,16,-16,/,/,100,-2,/
COc1ccccc1NC(=O)N[C@H]1CC[C@H](CCn2cc(-c3ccccc3OC)nn2)O[C@H]1CO,/,/,/,/,/,-2,/
CCc1nc(N2CCN(C(=O)CCl)CC2)c2c3c(sc2n1)CC(C)CC3 (stereo unspecified),14,7,87*,38,101,0,2.6*
CC(=O)Nc1cc(OC(=O)c2ccco2)cc(OC(=O)c2ccco2)c1,-1,3,54*,-6,-1,/,7.4*
Cc1[nH][nH]c(=O)c1C(c1ccc(-c2ccc(Cl)c(C(=O)O)c2)o1)c1c(C)[nH][nH]c1=O,24,-13,/,/,/,/,/
CCc1nnc(NS(=O)(=O)c2ccc(NC(=S)NC(=O)/C=C/c3ccc(C(C)C)cc3)cc2)s1,/,-12,36*,-5,4,/,13*
Cc1cc(C(=O)Nc2cccc3c2O[C@H](CN(C)S(=O)(=O)c2cn(C)cn2)[C@H](C)CN([C@H](C)CO)C3=O)n(C)n1,/,/,/,/,/,-6,/
N#CC1=C(N)Oc2n[nH]c(-c3cccs3)c2C1C1CCCCC1 (stereo unspecified),12,-2,19,-4,-7,0,/
CN1C(=O)/C(=N\OC(=O)c2cccc3ccccc23)c2ccccc21,9,6,38*,1,15,0,32*
COc1ccc(NC(=O)N(C)C[C@H]2OCCCC[C@H](C)Oc3ccc(NS(=O)(=O)c4c(C)noc4C)cc3C(=O)N([C@H](C)CO)C[C@@H]2C)cc1,/,/,/,/,/,3,/
CO[C@H]1CN(C)C(=O)c2ccc(NS(=O)(=O)c3ccc(-c4ccccc4)cc3)cc2OC[C@@H](C)NC[C@H]1C,/,/,/,/,/,0,/
